# How the values were obtained:
# Conditions in all cases: concentration: 1 μM, replicates: in singlicate; n = 1
# MTOR = tested on: MTOR
# MUSK = tested on: MUSK
# MYLK2 = tested on: MYLK2
# MYLK4 = tested on: MYLK4
# MYLK = tested on: MYLK
# MYO3A = tested on: MYO3A
# MYO3B = tested on: MYO3B
# NDR1 = tested on: T1, NDR1
# T1 construct: gene STK38
# NDR2 = tested on: NDR2
# NEK10 = tested on: NEK10
# 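Further: KINOMEscan kinase panel screen.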
Structure (SMILES),%Inh (MTOR),%Inh (MUSK),%Inh (MYLK2),%Inh (MYLK4),%Inh (MYLK),%Inh (MYO3A),%Inh (MYO3B),%Inh (NDR1),%Inh (NDR2),%Inh (NEK10)
Nc1ncc(-c2ccc3nccc(-c4ccncc4)c3c2)cc1S(=O)(=O)N1CCCCC1 [GSK1693850],100%,0%,0%,10%,22%,22%,0%,30%,2%,54%
CS(=O)(=O)c1cccc(CNc2nc(Nc3ccc4c(c3)CCC(=O)N4)ncc2C(F)(F)F)c1,62%,12%,16%,0%,7%,0%,0%,58%,0%,0%
N#Cc1cnc2cc(-c3cnc(CNCCN4CCOCC4)s3)ccc2c1Nc1ccc(Oc2ccccc2)cc1 [GW664114],12%,3%,0%,13%,6%,55%,48%,14%,0%,4%
COc1cccc(NC(=O)NCCNc2ccnc(Nc3ccc(F)cc3)n2)c1 [GSK1379879],32%,5%,0%,0%,16%,22%,0%,18%,0%,0%
CC(C)NCC(Cc1ccccc1)NC(=O)c1cc(Br)c(-c2ccnc3[nH]ccc23)s1.Cl.Cl (stereo not drawn) [GSK1383281],6%,0%,1%,79%,56%,19%,0%,90.3%,65%,2%
O=C(O)C(F)(F)F.O=c1[nH]ccc2nc(N[C@@H]3CCNC3)nc(Nc3ccc4c(c3)S(=O)(=O)CC4)c12 [GSK2181306],1%,0%,78%,60%,98.1%,74%,4%,89%,89%,95.3%
Nc1cccc(-c2ccc3c(N)n[nH]c3c2)c1 [GSK2193613],13%,20%,92.3%,96.9%,40%,45%,0%,27%,13%,10%
COc1ccc(NC(=O)c2ccoc2)cc1-c1ccc(C(=O)NCC2CC2)cc1 [GW810437],36%,0%,0%,0%,0%,7%,21%,32%,16%,16%
NCCC(NC(=O)c1cc(Br)c(-c2ccnc3[nH]ccc23)s1)c1ccccc1.O=C(O)C(F)(F)F.O=C(O)C(F)(F)F (stereo not drawn) [GSK1307810],12%,11%,8%,99.9%,34%,0%,0%,96.7%,96.7%,9%
Cl.Cl.NC(CNC(=O)c1cc(Br)c(-c2ccnc3[nH]ccc23)s1)c1ccccc1 (stereo not drawn) [GSK1322949],26%,22%,27%,97.2%,62%,34%,0%,96.4%,95.5%,1%
COC(=O)Nc1nc2ccc(Oc3ccc(CC(=O)Nc4cc(C(F)(F)F)ccc4F)cc3)cc2[nH]1 [GW680903],26%,95.5%,0%,0%,10%,12%,0%,0%,0%,21%
Cc1ccc(C)c(NC(=O)Nc2ccc(C)c(-c3ccc(C(=O)Nc4ccncc4)cc3)c2)c1 [GSK1398473],17%,0%,0%,0%,0%,0%,0%,29%,0%,18%
CN1CCN(Cc2ccc(NC(=O)Nc3ccc(N(C)c4ccnc(Nc5ccc(CS(C)(=O)=O)cc5)n4)cc3)cc2)CC1.Cl [GW827654],0%,98.8%,61%,18%,45%,99.1%,0%,0%,0%,28%
COc1cc(Nc2nccc(N3CCC(NS(=O)(=O)c4ccc(NC(C)=O)cc4)CC3)n2)cc(OC)c1OC [GSK1379825],16%,14%,61%,0%,1%,0%,0%,0%,0%,17%
CN(c1ccc(F)c(NC(=O)c2cccc(OC(C)(C)C#N)c2Cl)c1)c1ccc2nc(NC(=O)C3CC3)sc2n1,0%,0%,0%,0%,30%,0%,0%,0%,29%,0%

# Source: publication PMC5540273 (PLoS ONE, 2017)
